Screen size: about 5,500 compounds; about 2,000 (36%) were called active. Inconclusive results (about 18%) are left out. Cut-off read from the data, not from the text of the source: active = normalized growth mostly below about 0.91 (no sharp cut-off); inconclusive = no clear call, values can overlap the other calls; inactive = mostly above about 0.92. The list shows a part of the results.
Assay: chemical genetic growth profiling, strain panel (AID 1159580);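 note: tested at 20 µM; growth read once vehicle control cultures reached saturation at 30 °C; 1 = growth at the plate median or of vehicle wells; lower values mean less growth of the strain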
Details: S. cerevisiae deletion strains, growth OD

Measured: normalized growth

CCN1CCc2nc(N)oc2CC1
inactive: locus YAL013W, strain DEP1, hits give low values 1.03 | locus YAL040C, strain CLN3, hits give low values 0.981 | locus YCL061C, strain MRC1 (second series), hits give low values 1 | locus YDR363W, strain ESC2, hits give low values 1.03 | locus YER002W, strain NOP16, hits give low values 0.993 | locus YMR263W, strain SAP30, hits give low values 1 | locus YNL175C, strain NOP13, hits give low values 1.01 | locus YNL197C, strain WHI3, hits give low values 1.02 | locus YNL224C, strain SQS1, hits give low values 0.995 | locus YOR083W, strain WHI5 (second series), hits give low values 0.999 | locus YPL241C, strain CIN2, hits give low values 0.998

CCCCCCCCCCCCCCCC(=O)OCC(O)[C@H]1OC(=O)C(O)=C1O (some centres undefined)
active: locus YHR030C, strain SLT2, hits give low values 0.804 | locus YHR079C, strain IRE1, hits give low values 0.83 | locus YJL095W, strain BCK1, hits give low values 0.823 | locus YJR066W, strain TOR1, hits give low values 0.777 | locus YLR113W, strain HOG1, hits give low values 0.724 | locus YNL183C, strain NPR1, hits give low values 0.703 | locus YOR231W, strain MKK1, hits give low values 0.834 | locus YPL256C, strain CLN2, hits give low values 0.763
